# Assay results published in PubChem BioAssay.
# Results filed as inconclusive are left out.
# What was measured:
# [1] = rescue of PC12 cells from polyQ htt toxicity – LDH release (AID 1610); settings: PC12 mutant huntingtin toxicity, final LDH at 4 uM, stronger effect = lower value
# [2] = molecular target: Huntingtin (Homo sapiens) (UniProt P42858); assay: mutant huntingtin aggregation blockers – QA1, dose response (AID 1584); settings: in vitro mutant huntingtin aggregation assay; confirmation test; at 10 µM; stronger effect = lower value
# Huntingtin (Homo sapiens), sequence (P42858 whole entry, looked up): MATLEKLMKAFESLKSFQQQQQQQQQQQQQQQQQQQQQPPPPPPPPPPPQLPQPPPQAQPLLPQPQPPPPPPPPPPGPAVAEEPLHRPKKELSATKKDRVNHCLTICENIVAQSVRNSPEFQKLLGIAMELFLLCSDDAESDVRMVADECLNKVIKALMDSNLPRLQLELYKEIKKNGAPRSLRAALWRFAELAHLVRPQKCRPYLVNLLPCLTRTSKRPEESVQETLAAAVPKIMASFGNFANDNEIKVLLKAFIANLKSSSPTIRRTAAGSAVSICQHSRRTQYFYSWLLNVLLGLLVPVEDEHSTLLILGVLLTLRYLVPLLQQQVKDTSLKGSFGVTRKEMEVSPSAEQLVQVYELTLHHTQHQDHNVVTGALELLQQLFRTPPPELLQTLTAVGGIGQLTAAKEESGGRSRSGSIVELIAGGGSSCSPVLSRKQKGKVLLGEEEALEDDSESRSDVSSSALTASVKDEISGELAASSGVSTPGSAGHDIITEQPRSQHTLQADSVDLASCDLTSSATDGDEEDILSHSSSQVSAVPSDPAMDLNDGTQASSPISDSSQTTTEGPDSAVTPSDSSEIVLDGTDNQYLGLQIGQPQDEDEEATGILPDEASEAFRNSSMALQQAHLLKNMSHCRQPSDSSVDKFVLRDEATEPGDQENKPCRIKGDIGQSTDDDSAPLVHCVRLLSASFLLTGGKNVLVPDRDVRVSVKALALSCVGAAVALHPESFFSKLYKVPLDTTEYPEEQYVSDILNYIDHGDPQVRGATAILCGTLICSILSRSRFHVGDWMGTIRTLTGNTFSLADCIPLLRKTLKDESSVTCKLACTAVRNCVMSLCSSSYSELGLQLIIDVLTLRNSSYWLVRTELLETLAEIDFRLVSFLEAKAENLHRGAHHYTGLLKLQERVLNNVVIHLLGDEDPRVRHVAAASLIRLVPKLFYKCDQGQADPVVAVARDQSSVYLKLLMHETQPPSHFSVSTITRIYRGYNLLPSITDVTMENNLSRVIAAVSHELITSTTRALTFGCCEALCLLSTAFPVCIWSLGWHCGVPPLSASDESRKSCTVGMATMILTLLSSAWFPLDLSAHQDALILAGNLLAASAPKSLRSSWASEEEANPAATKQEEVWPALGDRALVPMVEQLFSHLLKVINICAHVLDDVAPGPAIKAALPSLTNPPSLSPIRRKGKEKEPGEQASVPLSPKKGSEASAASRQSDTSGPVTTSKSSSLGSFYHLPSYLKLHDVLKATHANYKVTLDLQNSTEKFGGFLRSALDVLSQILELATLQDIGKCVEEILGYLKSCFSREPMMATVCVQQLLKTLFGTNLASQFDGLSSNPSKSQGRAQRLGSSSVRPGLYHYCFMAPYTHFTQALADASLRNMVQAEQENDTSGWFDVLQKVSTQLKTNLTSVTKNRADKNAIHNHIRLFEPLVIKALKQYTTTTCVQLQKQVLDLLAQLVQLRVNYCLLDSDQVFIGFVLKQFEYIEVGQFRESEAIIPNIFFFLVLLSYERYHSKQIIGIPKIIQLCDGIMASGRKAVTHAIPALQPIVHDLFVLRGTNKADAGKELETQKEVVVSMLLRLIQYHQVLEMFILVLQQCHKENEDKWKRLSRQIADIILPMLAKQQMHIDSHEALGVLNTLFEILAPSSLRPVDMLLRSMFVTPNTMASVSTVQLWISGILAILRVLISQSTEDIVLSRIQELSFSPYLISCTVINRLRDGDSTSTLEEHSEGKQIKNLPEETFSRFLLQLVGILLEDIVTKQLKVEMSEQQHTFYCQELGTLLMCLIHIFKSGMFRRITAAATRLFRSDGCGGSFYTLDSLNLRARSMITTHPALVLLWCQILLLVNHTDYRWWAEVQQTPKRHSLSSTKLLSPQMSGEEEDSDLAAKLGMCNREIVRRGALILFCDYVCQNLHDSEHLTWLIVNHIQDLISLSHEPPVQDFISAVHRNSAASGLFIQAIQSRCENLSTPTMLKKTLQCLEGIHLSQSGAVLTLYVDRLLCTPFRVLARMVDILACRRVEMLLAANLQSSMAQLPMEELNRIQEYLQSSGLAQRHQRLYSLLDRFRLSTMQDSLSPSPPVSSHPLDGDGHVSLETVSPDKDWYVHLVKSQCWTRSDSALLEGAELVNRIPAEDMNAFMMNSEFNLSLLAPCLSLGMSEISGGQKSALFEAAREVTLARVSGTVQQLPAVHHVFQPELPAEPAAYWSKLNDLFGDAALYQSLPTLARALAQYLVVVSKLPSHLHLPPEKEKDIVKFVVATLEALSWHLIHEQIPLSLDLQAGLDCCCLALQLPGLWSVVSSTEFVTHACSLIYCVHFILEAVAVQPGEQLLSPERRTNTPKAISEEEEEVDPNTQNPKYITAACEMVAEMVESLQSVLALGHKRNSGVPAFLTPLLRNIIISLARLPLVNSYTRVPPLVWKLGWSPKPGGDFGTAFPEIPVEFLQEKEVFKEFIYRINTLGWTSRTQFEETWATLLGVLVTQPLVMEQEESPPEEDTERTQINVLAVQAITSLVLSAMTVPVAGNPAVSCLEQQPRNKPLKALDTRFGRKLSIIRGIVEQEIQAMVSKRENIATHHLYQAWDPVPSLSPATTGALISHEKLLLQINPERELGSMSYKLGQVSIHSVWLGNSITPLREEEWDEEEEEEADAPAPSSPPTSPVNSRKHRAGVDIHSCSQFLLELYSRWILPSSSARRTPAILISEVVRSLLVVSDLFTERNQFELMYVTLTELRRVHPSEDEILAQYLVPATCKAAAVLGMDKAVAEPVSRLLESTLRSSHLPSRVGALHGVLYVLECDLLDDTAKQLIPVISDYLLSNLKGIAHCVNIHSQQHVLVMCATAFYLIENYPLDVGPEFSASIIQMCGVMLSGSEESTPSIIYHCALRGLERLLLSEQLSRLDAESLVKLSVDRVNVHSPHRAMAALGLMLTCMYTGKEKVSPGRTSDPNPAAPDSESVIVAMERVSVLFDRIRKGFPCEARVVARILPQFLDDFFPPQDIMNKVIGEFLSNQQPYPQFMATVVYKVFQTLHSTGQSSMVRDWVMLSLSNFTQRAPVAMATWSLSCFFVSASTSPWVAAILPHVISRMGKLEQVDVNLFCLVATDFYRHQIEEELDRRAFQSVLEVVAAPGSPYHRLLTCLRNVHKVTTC
smiles,measurement,setting,value
O=c1c2ccccc2[se]n1-c1ccccc1,normalised LDH release,[1],0.64
O=C1C=CC(=O)c2c(O)cccc21,aggregation ratio,[2],0.312
O=C1C=C2C(=CCOC2O)O1 (stereo not drawn),normalised LDH release,[1],0.848
